Growth data for 14 compounds are collected here from PubChem BioAssay (NCI).

Among the test systems are HCT-15 colon; HT29 colon; SNB-75 CNS; SNB-19 CNS; U251 CNS; SK-MEL-5 melanoma; UACC-62 melanoma; LOX IMVI melanoma; SK-MEL-28 melanoma.
Experiment in all cases: NCI-60 one-dose screen, 48 h (100 = growth as untreated, 0 = no growth, -100 = all killed)
Holding throughout (conditions): 10 µM unless noted

This is part of a sample that, as a whole, favours compounds with a hit. Of some 83,000 tested, about 20% had one in any assay.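 A percent growth of 40 corresponds to 60% growth inhibition; 0 means no net growth; -100 means all cells died. Active threshold: below 10.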 Values without a mark were called inactive. The source made the active and inactive calls.

As for `O=C1c2cccc3cccc(c23)C(=O)N1CCCCCN1CCN(CCCCCOc2ccc(-c3nc4ccc(N5CCOCC5)cc4[nH]3)cc2)CC1`, the growth was 80.4% in the assay on HCT-15 colon; 44.3% in the assay with HT29 colon; 112% in the assay on SNB-75 CNS; 129% in the assay with SNB-19 CNS; 99.6% in the assay with U251 CNS; 96.7% in the assay with SK-MEL-5 melanoma. Also, the growth with UACC-62 melanoma is 75%; in the assay on LOX IMVI melanoma it was 56.4%; in the assay with SK-MEL-28 melanoma it was 95.7%.

Consider `COc1cc(/C=C/C(=O)Nc2cccnc2Nc2ccc(F)cc2)cc(OC)c1OC`, for which the growth is 99% in the assay with HCT-15 colon; 91.2% in the assay on HT29 colon; 97% in the assay on SNB-75 CNS; 91.1% in the assay with SNB-19 CNS; 70.8% in the assay with U251 CNS; 95.8% in the assay on SK-MEL-5 melanoma. The growth in the assay on UACC-62 melanoma was 94.7%; in the assay with LOX IMVI melanoma, 100%; with SK-MEL-28 melanoma it was 103%.

`CCOC(=O)c1sc2nc(-c3cccc(OC)c3)nc(N3CCOCC3)c2c1C`: the growth in the assay with HCT-15 colon is 96.4%; in the assay on HT29 colon, 89.9%; with SNB-75 CNS, 95.3%; in the assay on SNB-19 CNS, 89.1%; with U251 CNS, 86.9%; in the assay with SK-MEL-5 melanoma, 85.5%. Also, the growth in the assay on UACC-62 melanoma is 75.6%; in the assay with LOX IMVI melanoma it was 94%; with SK-MEL-28 melanoma, 101%.

Turning to `Cc1cn2c(/C=C3/C(=O)Nc4c3ccc3ccccc43)c(C(F)(F)F)nc2s1`, the growth is 27% with HCT-15 colon; 0.295% (active) in the assay with HT29 colon; -6.4% (active) in the assay on SNB-75 CNS; 36.3% in the assay with SNB-19 CNS; 17.5% with U251 CNS; 24.7% in the assay with SK-MEL-5 melanoma. Further, the growth in the assay on UACC-62 melanoma is 31.6%; in the assay on LOX IMVI melanoma, 33.6%; in the assay on SK-MEL-28 melanoma, 58.4%.

Consider `Cc1[nH]c(-c2ccc3cc[nH]c3c2)c2c1C(=O)CCCC2`, for which the growth is 30.6% in the assay on HCT-15 colon; 27.4% with HT29 colon; 6.65% (active) with SNB-75 CNS; 53.1% in the assay with SNB-19 CNS; 48.5% in the assay on U251 CNS; 49.6% with SK-MEL-5 melanoma. In addition, the growth in the assay with UACC-62 melanoma was 24.8%; in the assay with LOX IMVI melanoma, 16.2%; in the assay with SK-MEL-28 melanoma, 66.2%.

`NC(=O)c1cc(I)ccc1NC(=O)/C=C/c1ccccc1Cl`: the growth with HCT-15 colon is 17.8%; in the assay with HT29 colon, 8.09% (active); with SNB-75 CNS it was -14.5% (active); in the assay with SNB-19 CNS it was 31.9%; with U251 CNS, 21.8%; with SK-MEL-5 melanoma, 3.33% (active). For the same compound, the growth in the assay with UACC-62 melanoma was 37.8%; in the assay with LOX IMVI melanoma, 50.7%; with SK-MEL-28 melanoma, 38%.

For the compound `COc1cccc(C2=NN3C(C2)c2cc(Br)cc(OC)c2OC32CCN(Cc3ccccc3)CC2)c1` (stereo unspecified), the growth in the assay with HCT-15 colon was 101%; in the assay with HT29 colon it was 108%; with SNB-75 CNS, 89.5%; with SNB-19 CNS, 101%; in the assay on U251 CNS, 98.8%; in the assay on SK-MEL-5 melanoma, 99.5%. The growth is 98.7% in the assay with UACC-62 melanoma, 94.2% in the assay on LOX IMVI melanoma and 107% in the assay on SK-MEL-28 melanoma.

Consider `Cc1ccc(/C=C2\SC(=S)N(CC(=O)NCCCN3CCOCC3)C2=O)cc1`, for which the growth in the assay with HCT-15 colon is 96.3%; in the assay on HT29 colon, 109%; with SNB-75 CNS it was 87.2%; in the assay with SNB-19 CNS, 94.5%; in the assay on U251 CNS it was 100%; in the assay on SK-MEL-5 melanoma, 97.1%. Further, the figures for the growth in the assay with UACC-62 melanoma, in the assay with LOX IMVI melanoma and in the assay on SK-MEL-28 melanoma were 99.7%, 91.7% and 100%, respectively.

In the case of `O=C1Nc2cc(-c3ccc(O)cc3)ccc2/C1=C/c1ccc[nH]1`, the growth in the assay on HCT-15 colon was 7.26% (active); with HT29 colon, 8.88% (active); in the assay with SNB-75 CNS, 19%; in the assay with SNB-19 CNS, 27.8%; in the assay with U251 CNS, 18.9%; with SK-MEL-5 melanoma it was -17.3% (active). The growth is 15.7% in the assay on UACC-62 melanoma, -6.81% (active) in the assay with LOX IMVI melanoma and 23.6% in the assay with SK-MEL-28 melanoma.

As for `C#Cc1cccc(NC(=O)c2ccccc2NC(=O)CCl)c1`, the growth was 68.7% [8.25 µM] in the assay on HCT-15 colon; 86.1% [8.25 µM] in the assay with HT29 colon; 70.5% [8.25 µM] with SNB-75 CNS; 74.2% [8.25 µM] in the assay on SNB-19 CNS; 74.6% [8.25 µM] in the assay with U251 CNS; 87.7% [8.25 µM] in the assay with SK-MEL-5 melanoma. The growth is 85.1% [8.25 µM] in the assay with UACC-62 melanoma, 91.4% [8.25 µM] with LOX IMVI melanoma and 102% [8.25 µM] in the assay on SK-MEL-28 melanoma.

Turning to `Cc1cc(C)nc(SC2=C(Nc3cccc(Cl)c3)C(=O)N(Cc3ccccc3)C2=O)n1`, the growth in the assay with HCT-15 colon is 59.9% [30 µM]; in the assay with HT29 colon it was 53.6% [30 µM]; with SNB-75 CNS it was 58.5% [30 µM]; in the assay with SNB-19 CNS, 94.4% [30 µM]; in the assay on U251 CNS, 78.5% [30 µM]; in the assay on SK-MEL-5 melanoma it was 50.1% [30 µM]. Besides, the growth was 61.4% [30 µM] in the assay with UACC-62 melanoma, 67.6% [30 µM] in the assay with LOX IMVI melanoma and 93.2% [30 µM] in the assay with SK-MEL-28 melanoma.

As for `Cc1ccccc1COc1ccc(-c2onc(C)c2-c2ccc(Cl)cc2)cc1`, the growth in the assay on HCT-15 colon is 37.6%; in the assay with HT29 colon, 16.9%; in the assay with SNB-75 CNS it was 52.9%; in the assay on SNB-19 CNS, 55.5%; in the assay on U251 CNS it was 41.3%; with SK-MEL-5 melanoma it was 73.4%. In addition, the growth in the assay with UACC-62 melanoma is 48.5%; in the assay with LOX IMVI melanoma, 68%; with SK-MEL-28 melanoma it was 70.5%.

Regarding `CCN(CC)c1ccc(-c2cc(-c3cc(OC)c(OC)c(OC)c3)nc(N3CCOCC3)c2C#N)cc1`, the growth with HCT-15 colon was 10.7%; with HT29 colon, 2.21% (active); in the assay with SNB-75 CNS it was 29.8%; in the assay with SNB-19 CNS, 79%; in the assay on U251 CNS, 36.7%; with SK-MEL-5 melanoma, -83.3% (active). For the same compound, the growth in the assay on UACC-62 melanoma was -58% (active); in the assay with LOX IMVI melanoma it was -77.3% (active); in the assay on SK-MEL-28 melanoma, 21.8%.

As to `COc1cc(C2CC(=O)c3ccccc3N2)cc(OC)c1OC` (stereo unspecified), the growth in the assay with HCT-15 colon was 102%; in the assay with HT29 colon it was 77.8%; in the assay on SNB-75 CNS it was 94.7%; in the assay on SNB-19 CNS it was 97.1%; in the assay on U251 CNS, 88.5%; in the assay with SK-MEL-5 melanoma, 99.5%. Besides, the growth in the assay on UACC-62 melanoma was 94.1%; in the assay on LOX IMVI melanoma, 104%; in the assay on SK-MEL-28 melanoma, 107%.
